Calls of active or inactive are those of the source.
Assays:
[1] = system: Wnt5a (protein binding on small-molecule microarray); assay: small molecules binding Wnt5a protein – biophysical, small-molecule microarray, 635/667 nm fluorescence, primary screen (AID 1142); details: 635 nm fluorescence, higher = more signal;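 note: fluorescence read at 667 nm with signal to noise per printed feature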
[2] = ATP-based viability of Huh7 replicon cells – cell-based, CellTiter-Glo luminescence, basal, 48 h, cytotoxicity control for HCV replication inhibitor project, primary screen (AID 1143); details: higher = more signal, called active from +8 up or from −8 down;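 note: Huh7 hepatoma cells carrying a hepatitis C replication reporter with no stimulus; test concentration not given here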
[3] = basal CRE-LacZ reporter activity in PC12 – cell-based, unstimulated, primary screen (AID 1145); details: no forskolin, luminescence, 4.5 h, higher = more signal, called active from +8 up or from −8 down
[4] = forskolin-driven CRE-LacZ activity in PC12 – cell-based, CRE-LacZ reporter, forskolin-stimulated, primary screen (AID 1146); details: luminescence, 4.5 h, higher = more signal, called active from +8 up or from −8 down;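 note: PC12 cells with 6xCRE LacZ reporter stimulated by forskolin 10 µM; beta-galactosidase reporter signal reflecting CREB driven transcription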
[5] = biological target: Streptavidin (Streptomyces avidinii) (UniProt P22629); assay: compounds binding control protein streptavidin – biophysical, small-molecule microarray, 635/667 nm fluorescence, artefact control for SMM compound annotation, primary screen (AID 1147); details: higher = more signal;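 note: signal reflects streptavidin binding to arrayed compounds as a control protein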
[6] = probe aInhba binding on compound microarray – biochemical, small-molecule microarray, 635/667 nm fluorescence, primary screen (AID 1148); details: higher = more signal;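 note: score merges 667nm spot fluorescence with signal-to-noise for antibody binding to printed compounds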
Torsin-1A (Homo sapiens) [7] = biological target: Torsin-1A (Homo sapiens) (UniProt O14656); assay: TOR1A wild-type binding on microarray – cell lysate, small-molecule microarray, lysate, 635/667 nm, primary screen (AID 1149); details: COS7 hTOR1A-WT lysate, 635 nm fluorescence, higher = more signal
Torsin-1A (Homo sapiens) [8] = biological target: Torsin-1A (Homo sapiens) (UniProt O14656); assay: torsin A mutant lysate binding on microarrays – cell lysate, small-molecule microarray, COS7 lysate, 635/667 nm fluorescence, primary screen (AID 1150); details: COS7 hTOR1A mutant lysate, 635 nm fluorescence, higher = more signal;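 note: score pools 667 nm emission and signal to noise measuring lysate protein binding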
[9] = system: Sonic hedgehog protein (Shh); assay: Sonic hedgehog microarray binding compounds – biochemical, small-molecule microarray, 635/667 nm fluorescence, primary screen (AID 1151); details: 635 nm fluorescence, higher = more signal;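 note: Shh protein binding to compounds spotted on small-molecule microarray slides; score combines spot fluorescence intensity with signal-to-noise across triplicate slides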
[10] = optical density shifts of acrAB sulA E. coli – strain DRC41, OD650, 48 h, E. coli filamentation inducer project, primary screen (AID 1152); details: higher = more signal, called active from +8 up or from −8 down;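 note: E. coli MC1000 strain DRC41 lacking acrAB efflux pump and sulA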
[11] = probe aLefty1 binding on compound microarray – biochemical, small-molecule microarray, 635/667 nm fluorescence, primary screen (AID 1153); details: higher = more signal;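 note: score merges spot fluorescence with signal-to-noise ratio from the scanned slide images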
[12] = plasmodial surface anion channel blockers, osmotic lysis – cell-based, P. falciparum Indochina, OD700, 1 h, primary screen (AID 1154); details: P. falciparum Indochina infected RBC osmotic lysis, higher = more signal, called active from +8 up or from −8 down
[13] = plasmodial surface anion channel blockers, osmotic lysis – cell-based, P. falciparum Indochina, OD700, 2 h, primary screen (AID 1155);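 note: lysis reports solute entry through the parasite surface anion channel PSAC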; details: P. falciparum Indochina infected erythrocytes, higher = more signal, called active from +8 up or from −8 down
[14] = changes in parasitized red cell lysis, either direction – P. falciparum Indochina, OD700, 3 h, PSAC antagonist project, primary screen (AID 1156); details: P. falciparum-infected erythrocytes, osmotic lysis, higher = more signal, called active from +8 up or from −8 down
[15] = plasmodial surface anion channel blockers, osmotic lysis – cell-based, P. falciparum Indochina, OD700, 18 h, primary screen (AID 1157); details: P. falciparum Indochina infected erythrocytes, osmotic lysis OD700, 18 h; higher = more signal, called active from +8 up or from −8 down
[16] = S6 kinase pathway phospho-S6 level changes – cell-based, A549, cytoblot, luminescence, serum-stimulated, primary screen (AID 1158); details: 5 h, higher = more signal;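 note: serum-stimulated A549 lung adenocarcinoma cells; signal is phosphorylated S6 detected by cytoblot immunostaining with HRP secondary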
[17] = biological target: NADPH oxidase 2 (Homo sapiens) (UniProt P04839); assay: compounds shifting NOX2 Amplex Red fluorescence – cell-based, HEK293-NOX2, PMA-stimulated, NOX inhibitor project, primary screen (AID 1159); details: 45 min, higher = more signal, called active from +8 up or from −8 down; note: test concentration not given here
[18] = biological target: NADPH oxidase 4 (Homo sapiens) (UniProt Q9NPH5); assay: compounds shifting NOX4 Amplex Red fluorescence – cell-based, HEK293-NOX4, tetracycline-induced, NOX inhibitor project, primary screen (AID 1160); details: HEK293-NOX4, Amplex Red H2O2 fluorescence, 45 min; higher = more signal, called active from +8 up or from −8 down
[19] = biological target: NADPH oxidase 5 (Homo sapiens) (UniProt Q96PH1); assay: compounds shifting NOX5 Amplex Red fluorescence – cell-based, HEK293-NOX5, NOX inhibitor project, primary screen (AID 1161); details: HEK293-NOX5, ionomycin, 45 min, higher = more signal
[20] = compound effects on lung adenocarcinoma cell viability – A549, calcein-AM fluorescence, 48 h, basal, profiling panel (AID 1162); details: higher = more signal; note: test concentration not given here

Sequence of NADPH oxidase 2 (Homo sapiens) (P04839 whole entry, looked up): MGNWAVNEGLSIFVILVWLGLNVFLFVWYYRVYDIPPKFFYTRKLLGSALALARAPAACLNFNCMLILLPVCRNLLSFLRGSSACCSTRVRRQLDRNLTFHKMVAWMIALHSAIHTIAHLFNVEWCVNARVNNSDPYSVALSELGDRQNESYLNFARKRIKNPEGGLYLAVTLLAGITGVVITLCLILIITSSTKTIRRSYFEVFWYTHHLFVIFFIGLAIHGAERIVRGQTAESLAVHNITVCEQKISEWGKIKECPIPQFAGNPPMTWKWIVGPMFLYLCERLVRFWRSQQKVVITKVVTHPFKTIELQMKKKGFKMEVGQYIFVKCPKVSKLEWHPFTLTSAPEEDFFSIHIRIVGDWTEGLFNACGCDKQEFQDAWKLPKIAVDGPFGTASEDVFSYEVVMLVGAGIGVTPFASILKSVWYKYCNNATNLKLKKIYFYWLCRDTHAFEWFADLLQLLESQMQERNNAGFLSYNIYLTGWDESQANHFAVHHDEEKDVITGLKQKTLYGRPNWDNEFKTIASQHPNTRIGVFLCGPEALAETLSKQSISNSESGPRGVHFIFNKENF
Sequence of NADPH oxidase 4 (Homo sapiens) (Q9NPH5 whole entry, looked up): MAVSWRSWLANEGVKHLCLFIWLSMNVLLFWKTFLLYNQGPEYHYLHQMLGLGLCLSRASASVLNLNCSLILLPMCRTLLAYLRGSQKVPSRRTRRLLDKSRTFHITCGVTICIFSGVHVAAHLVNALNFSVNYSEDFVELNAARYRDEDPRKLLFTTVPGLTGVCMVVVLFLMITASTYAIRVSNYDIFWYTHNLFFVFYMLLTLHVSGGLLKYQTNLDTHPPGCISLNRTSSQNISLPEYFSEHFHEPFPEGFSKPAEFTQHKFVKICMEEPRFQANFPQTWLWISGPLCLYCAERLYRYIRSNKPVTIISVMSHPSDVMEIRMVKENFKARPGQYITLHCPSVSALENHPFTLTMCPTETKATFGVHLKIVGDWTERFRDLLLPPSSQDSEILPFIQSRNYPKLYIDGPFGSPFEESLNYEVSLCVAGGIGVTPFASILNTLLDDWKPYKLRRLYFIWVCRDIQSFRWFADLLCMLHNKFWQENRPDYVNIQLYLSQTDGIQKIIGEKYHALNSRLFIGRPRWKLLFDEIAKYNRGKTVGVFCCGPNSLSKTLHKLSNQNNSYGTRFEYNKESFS
Sequence of NADPH oxidase 5 (Homo sapiens) (Q96PH1 whole entry, looked up): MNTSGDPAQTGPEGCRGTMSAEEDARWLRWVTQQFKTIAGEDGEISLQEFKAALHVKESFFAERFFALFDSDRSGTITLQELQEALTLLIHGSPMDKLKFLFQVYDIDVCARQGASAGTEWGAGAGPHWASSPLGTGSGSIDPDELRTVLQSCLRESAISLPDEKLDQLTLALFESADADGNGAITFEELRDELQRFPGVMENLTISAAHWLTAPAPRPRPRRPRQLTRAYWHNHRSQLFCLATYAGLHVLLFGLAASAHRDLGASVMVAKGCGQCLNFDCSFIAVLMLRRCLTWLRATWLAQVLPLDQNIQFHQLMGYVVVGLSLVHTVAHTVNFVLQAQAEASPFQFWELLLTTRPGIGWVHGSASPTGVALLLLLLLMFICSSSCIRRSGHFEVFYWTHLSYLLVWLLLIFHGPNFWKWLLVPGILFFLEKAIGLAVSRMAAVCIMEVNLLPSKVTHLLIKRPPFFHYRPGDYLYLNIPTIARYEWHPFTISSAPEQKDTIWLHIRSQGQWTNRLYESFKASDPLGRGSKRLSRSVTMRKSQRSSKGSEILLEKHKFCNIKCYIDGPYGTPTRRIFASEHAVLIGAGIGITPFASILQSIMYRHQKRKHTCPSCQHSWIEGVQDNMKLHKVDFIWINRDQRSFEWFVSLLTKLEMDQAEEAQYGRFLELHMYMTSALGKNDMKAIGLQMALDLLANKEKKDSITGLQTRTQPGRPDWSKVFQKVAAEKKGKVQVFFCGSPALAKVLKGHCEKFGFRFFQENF
Sequence of Torsin-1A (Homo sapiens) (O14656 whole entry, looked up): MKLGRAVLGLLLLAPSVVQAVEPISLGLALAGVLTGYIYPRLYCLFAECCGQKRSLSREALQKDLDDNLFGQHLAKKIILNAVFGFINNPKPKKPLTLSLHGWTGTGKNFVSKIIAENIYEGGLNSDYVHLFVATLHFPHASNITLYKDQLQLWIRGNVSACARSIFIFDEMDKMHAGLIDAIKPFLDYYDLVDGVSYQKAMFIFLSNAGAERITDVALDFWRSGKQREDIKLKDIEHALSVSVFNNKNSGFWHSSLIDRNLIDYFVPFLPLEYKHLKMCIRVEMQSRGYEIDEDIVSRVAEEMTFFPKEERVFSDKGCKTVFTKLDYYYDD
Sequence of Streptavidin (Streptomyces avidinii) (P22629 whole entry, looked up): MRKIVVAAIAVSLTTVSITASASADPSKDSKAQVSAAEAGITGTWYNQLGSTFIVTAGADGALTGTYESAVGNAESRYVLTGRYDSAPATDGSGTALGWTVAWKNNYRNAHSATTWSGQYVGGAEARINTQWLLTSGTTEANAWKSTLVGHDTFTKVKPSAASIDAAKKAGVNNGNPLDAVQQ

Row | SMILES | composite z-score [1] | z-score [2] | z-score [3] | z-score [4] | composite z-score [5] | composite z-score [6] | composite z-score (Torsin-1A (Homo sapiens) [7]) | composite z-score (Torsin-1A (Homo sapiens) [8]) | composite z-score [9] | z-score [10] | composite z-score [11] | z-score [12] | z-score [13] | z-score [14] | z-score [15] | z-score [16] | z-score [17] | z-score [18] | z-score [19] | z-score [20]
1 | CC(C)N1C(=O)c2ccccc2[C@@H](C(=O)NCc2ccccc2)[C@@H]1c1ccc(CO)cc1 | 0.0422 | -0.144 (inactive) | 0.0279 (inactive) | -0.659 (inactive) | -1.17 | -0.206 | 0.81 | 0.436 | -0.49 | 1.12 (inactive) | -0.15 | 2.59 (inactive) | 0.425 (inactive) | 0.884 (inactive) | 0.818 (inactive) | 0.325 | -0.00885 (inactive) | 0.454 (inactive) | -0.101 | 0.538
2 | C=CCC(OC(C)=O)[C@@H]1[C@@H](N(Cc2ccc(-c3ccccc3)cc2)C(=O)c2ccc(-c3ccccc3)cc2)c2cc(OCCCO)ccc2N1C(=O)c1ccc(-c2ccccc2)cc1 (stereo not given in full) | 0.144 | 0.534 (inactive) | -0.0247 (inactive) | -0.426 (inactive) | 0.222 | 0.0439 | 0.276 | 0.0533 | 0.107 | 2.03 (inactive) | -0.0088 | 0.568 (inactive) | 0.712 (inactive) | -0.181 (inactive) | 0.0154 (inactive) | 0.531 | 0.844 (inactive) | 0.967 (inactive) | 1.17 | 0.444
3 | C[N+](C)(C)CCCCNC(=O)[C@@H]1C[C@@H]2C(=O)NCC(=O)N2[C@@H]1c1cccc(OCCO)c1 | 0.857 | -1.08 (inactive) | -0.939 (inactive) | -0.689 (inactive) | 0.461 | 0.124 | 1.87 | 1.1 | 2.16 | 1.78 (inactive) | -0.221 | 2.68 (inactive) | -1.12 (inactive) | -2.75 (inactive) | -1.98 (inactive) | 0.855 | -1.42 (inactive) | -0.57 (inactive) | 0.766 | 1.59
4 | C[N+](C)(C)CCCC[C@@H]1NC(=O)[C@@H]2C[C@H](C(=O)NCCCCCNC(=O)CS)[C@H](c3ccc(O)cc3)N2C1=O | 0.684 | -0.244 (inactive) | -0.398 (inactive) | -0.757 (inactive) | -0.101 | -0.128 | 0.348 | 0.305 | 1.42 | 1.18 (inactive) | -0.0536 | 0.453 (inactive) | -1.65 (inactive) | -4.23 (inactive) | -2.4 (inactive) | 1.4 | 0.621 (inactive) | 0.774 (inactive) | 2.12 | -0.215
5 | C=CC[C@]1(C(=O)N(C)C)N=C(c2ccc(OCCCO)cc2)O[C@H]1c1ccccc1CN=[N+]=[N-] | 0.508 | -1.79 (inactive) | 2.8 (inactive) | -1.16 (inactive) | 1.39 | 0.0388 | 0.581 | 1.1 | 0.0463 | 1.19 (inactive) | -0.237 | 11.8 (active) | 1.47 (inactive) | 2.63 (inactive) | 0.817 (inactive) | 0.434 | 1.23 (inactive) | 0.653 (inactive) | -1.25 | 0.937
6 | CN1C=C(C(=O)OCCS(C)(=O)=O)C(C(=O)OCCS(C)(=O)=O)=CC(CCCO)=CC1c1cccs1 (stereo not given) | 0.131 | -0.894 (inactive) | 5.95 (inactive) | -1.56 (inactive) | -0.0015 | -0.299 | 0.408 | 0.0286 | 1.05 | 0.302 (inactive) | -0.0011 | 1.91 (inactive) | -1.53 (inactive) | -0.727 (inactive) | -1.71 (inactive) | -0.496 | 0.92 (inactive) | 0.858 (inactive) | 0.0246 | 2.6
7 | C=CCC(OC(C)=O)[C@@H]1[C@@H](N(Cc2ccc(-c3cccc(C(F)(F)F)c3)o2)C(=O)c2ccc(-c3ccccc3)cc2)c2cc(OCCCO)ccc2N1C(=O)Cc1ccc(OC)cc1 (stereo not given in full) | 0.0578 | -1.84 (inactive) | 1.38 (inactive) | -0.0892 (inactive) | -0.152 | -0.273 | -0.267 | 0.0992 | 0.214 | 1.73 (inactive) | -0.0501 | 0.963 (inactive) | 0.485 (inactive) | 0.218 (inactive) | -0.0843 (inactive) | 0.509 | 0.964 (inactive) | 1.06 (inactive) | 2.21 | 0.161
8 | Cc1ccc(N2C(=O)c3ccccc3[C@](C)(C(=O)NC3CC3)[C@@H]2c2ccc(CO)cc2)nc1 | 0.119 | 0.0401 (inactive) | -0.619 (inactive) | -0.732 (inactive) | -0.468 | 0.0053 | 0.141 | 1.06 | 0.496 | 1.3 (inactive) | -0.0162 | 0.262 (inactive) | -0.236 (inactive) | 0.151 (inactive) | -0.0411 (inactive) | 0.199 | -0.712 (inactive) | 0.504 (inactive) | 0.398 | 0.434
